Bioassay records from PubChem BioAssay.
Only some compounds are listed: those with a hit (about 10% of all), similar ones and a draw of the others.
3T3 cytotox = Cytotoxic Profiling in NIH 3T3 Cell Line of Diverse Libraries Using Quantitative High-Throughput Screening; actives 4.3% (n = 94,000); Potency, µM (doses to about 96.7 µM), for the others: top-dose activity change, negative = cytotoxicity, usual class: inhibitors; NIH 3T3 viability, CellTiter-Glo ATP luminescence, 48-72 h; also: nearly all actives have a fitted effect of over 55% in size
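Luminescent ATP readout (CellTiter-Glo, 10 min RT) after 48 or 72 hr compound exposure of NIH 3T3 cells seeded at 400 cells/well in 1536-well format; quantitative HTS.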
NPR1 antag = Natriuretic polypeptide receptor (hNpr1) antagonism - Primary qHTS; Atrial natriuretic peptide receptor 1 (Homo sapiens), P16066; AID 1347048, 2019; Potency, µM (top dose mostly 46.3 µM), for inactives: at the highest dose activity change, negative = inhibition, usual class: inhibitors; HEK293 hNpr1 GloSensor cGMP, ANP-stimulated luminescence; actives 1.6% (n = 76,000); calls by dose curve; also: nearly all actives have a fitted effect of over 60% in size
Target sequence (P16066 whole entry, looked up): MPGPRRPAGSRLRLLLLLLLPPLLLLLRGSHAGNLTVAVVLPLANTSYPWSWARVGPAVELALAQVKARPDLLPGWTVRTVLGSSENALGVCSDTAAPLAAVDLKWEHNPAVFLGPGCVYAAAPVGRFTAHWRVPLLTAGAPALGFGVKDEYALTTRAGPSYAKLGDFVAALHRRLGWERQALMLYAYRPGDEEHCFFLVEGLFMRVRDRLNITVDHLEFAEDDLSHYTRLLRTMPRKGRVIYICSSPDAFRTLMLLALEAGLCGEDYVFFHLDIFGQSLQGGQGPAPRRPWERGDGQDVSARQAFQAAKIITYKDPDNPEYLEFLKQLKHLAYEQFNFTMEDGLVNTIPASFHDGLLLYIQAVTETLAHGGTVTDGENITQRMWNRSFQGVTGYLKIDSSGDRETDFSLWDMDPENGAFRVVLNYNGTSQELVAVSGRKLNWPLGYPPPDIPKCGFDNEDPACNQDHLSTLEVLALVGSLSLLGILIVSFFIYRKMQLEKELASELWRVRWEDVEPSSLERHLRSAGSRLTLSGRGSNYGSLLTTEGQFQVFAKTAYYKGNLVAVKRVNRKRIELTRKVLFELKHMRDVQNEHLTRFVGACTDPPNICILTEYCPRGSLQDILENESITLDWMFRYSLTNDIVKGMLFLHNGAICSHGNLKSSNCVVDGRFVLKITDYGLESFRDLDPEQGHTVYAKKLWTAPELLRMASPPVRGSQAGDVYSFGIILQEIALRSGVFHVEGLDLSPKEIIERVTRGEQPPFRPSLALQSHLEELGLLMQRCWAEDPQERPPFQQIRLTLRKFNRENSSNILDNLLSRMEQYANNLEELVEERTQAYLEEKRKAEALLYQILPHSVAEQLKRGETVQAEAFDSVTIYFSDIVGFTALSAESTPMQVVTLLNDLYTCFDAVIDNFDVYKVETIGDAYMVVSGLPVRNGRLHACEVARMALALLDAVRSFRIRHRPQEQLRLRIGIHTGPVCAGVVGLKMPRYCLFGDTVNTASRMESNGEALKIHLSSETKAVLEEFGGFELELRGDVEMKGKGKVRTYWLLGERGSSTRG
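Compound pre-incubated 30 min at room temperature on GloSensor-loaded HEK293 cells stably carrying hNpr1 and the pGS-40F cGMP biosensor. Stimulation uses hNppA at 0.1 nM final; luminescence is taken at baseline and 20 min post-agonist.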
HEK293 tox = Cytotoxic Profiling in HEK 293 Cell Line of Diverse Libraries Using Quantitative High-Throughput Screening | HEK 293 viability, ATP luminescence (CellTiter-Glo), 48-72 h | Potency, µM (highest dose often 115 µM), without a hit: at the highest dose activity change, negative = cytotoxicity, actives largely listed as inhibitors | actives 6.6% (n = 94,000) | AID 1345083, 2018; also: nearly all actives have a fitted effect of over 60% in size
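Read-out: CellTiter-Glo ATP luminescence. Cells: HEK 293, 250 cells/well. Exposure: 48 or 72 hr, 37 degree Celsius.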
Luciferase inh = Firefly luciferase inhibition profiling of diverse chemical library using quantitative high-throughput screening. Luciferin 4-monooxygenase (Photinus pyralis), P08659. purified P. pyralis luciferase, luminescence, biochemical. Potency, µM (doses to about 115 µM), usual class: inhibitors. actives 2.5% (n = 76,000). AID 1347043, 2019; also: nearly all actives have a fitted effect of over 65% in size
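Purified P. pyralis luciferase (10nM final) in 50mM Tris acetate pH 7.5, 10mM Mg acetate, 0.01% Tween-20, 0.05% BSA with 10uM D-luciferin and 10uM ATP. Compounds titrated qHTS. Luminescence imaged on CCD.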
GPT2 inh = Primary qHTS assay for inhibitors of Glutamate pyruvate transaminase 2 (GPT2) | Alanine aminotransferase 2 (Homo sapiens), Q8TD30 | Recombinant GPT2, coupled pyruvate oxidase/HRP Amplex Red fluorescence | Potency, µM (top dose mostly 57.7 µM), without a hit: at the top dose activity change, negative = inhibition, hits mostly inhibitors | actives 0.25% (n = 100,000); also: nearly all actives have a fitted effect of over 60% in size
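GPT2 10ng/uL, a-KG 250uM, L-Ala 2mM, HEPES pH7.5 + 0.0001% Tween; 30 min RT. Then Amplex mix (PO/HRP/ThPP), 30 min RT dark, fluorescence. AOA 50uM used as positive control.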
* = called active by the depositor; i = inactive; ? = inconclusive; · = no result given; [ ] = remark or other dose. Unless noted, calls follow the shape of the dose curve; as a rule, active = well fitted curve in the direction sought with a large enough effect; inconclusive = small, poorly fitted or top-dose-only effect, or another doubt; inactive = no such curve, though single readings can be large; an effect the other way counts as inactive or inconclusive. % is scaled to controls: 0 for no effect and ±100 for the full control effect; potency is read from the fitted curve at half-maximal effect.

SMILES	3T3 cytotox	NPR1 antag	HEK293 tox	Luciferase inh	GPT2 inh
Cc1noc(C)c1-c1ccc2c(n1)CN(Cc1ccc(F)cc1)C(=O)CO2	?	-15.9%[70.6 µM]	?	i	4.6%[88.5 µM]
C[C@H]1CCCN1C(=O)c1nnc(COc2ccc(C#N)cc2)n1-c1ccccc1	35.5µM*	-1.3%[70.6 µM]	-27.0%[172 µM]	i	0.9%[88.5 µM]
COCCNc1ncc(-c2cccc(OC)c2)c2c1OCC2	?	-3.1%[70.6 µM]	?	17.8µM*	?
O=C(COc1ccccc1)N1CCCC1c1nc(CCOCC2CCOCC2)no1 (stereo not given)	-15.4%	·	0.2%	·	i
O=C1c2cnc(-c3ccccc3)nc2OCCN1Cc1ccc(F)cc1F	-33.5%[138 µM]	-14.6%[70.6 µM]	112µM*	i	i
COC1CN(c2cccc(F)c2)C12CCN(S(=O)(=O)c1cccc(F)c1)CC2 (stereo not given)	?	·	28.2µM*	·	i
CNC(=O)c1cc(C2CC2)nc2onc(C3CCN(C(=O)c4ccncc4)CC3)c12	4.0%	·	?	·	·
COCCNc1nc2c([S+](=O)([O-])c3ccc(Cl)cc3)nnn2c2ccccc12	3.2%	·	i	·	-5.1%
CCc1noc(-c2nc(-c3ccccc3OC)no2)n1	-5.6%	-1.6%	?	i	-12.8%
Cc1ccc(-c2c(C(=O)NCCc3ccc(Cl)cc3)nc3sccn23)cc1	?	·	35.5µM*	·	0.8%
Cc1ccc(CCNC(=O)c2cc3c(=O)[nH]c(C)cn3n2)cc1	-9.8%	2.0%	-6.0%	?	-1.3%
Cc1ccc(CN2CCCn3nc(C)c(-c4ccccc4-c4ccccc4)c32)o1	44.7µM*	?	?	i	-12.7%[88.5 µM]
O=c1cc(-c2cnccn2)oc2c(-c3cn[nH]c3)nccc12	?	-9.1%[70.6 µM]	-24.5%[230 µM]	i	-16.4%[88.5 µM]
CC1(COc2cccnc2)COc2ccc(C(=O)NCCOc3ccccc3)cc2N1 (stereo not given)	?	8.91µM*	?	?	1.4%[88.5 µM]
CCCCN1C(=O)NC(c2ccc(OCC)cc2)C2=C1COC2=O (stereo not given)	-25.3%	7.7%	-26.7%	i	i
COc1ccc(NC(=O)c2c(-c3cnn(C)c3NCc3ccccc3)noc2C)cc1	11.2µM*	-5.8%[70.6 µM]	?	i	i
COc1cc(Cl)ccc1C(=O)N1CCC(c2n[nH]c(=O)n2Cc2ccc(F)cc2)CC1	-24.3%	-6.9%	?	i	i
COc1ccc(F)cc1-c1ncc2c(n1)OCCN(c1cccc(C(F)(F)F)c1)C2=O	35.5µM*	-10.9%[70.6 µM]	?	i	0.1%[88.5 µM]
O=C(c1cn(CCc2ccccc2)nn1)N1CCC(OCc2ccccn2)CC1	-23.8%	-2.1%	-12.0%	i	i
COc1ccc(C(=O)NC2CCN(c3cc(-c4ccccc4)[nH]n3)CC2)c(OC)c1	?	-4.8%	79.4µM*	i	i
O=C1NCN(Cc2ccc(Cl)cc2)C12CCN(Cc1ccc(C(F)(F)F)cc1)CC2	?	-21.5%	39.8µM*	i	-0.1%
COc1ccc(-c2cc(C(=O)NCc3c(C)cc(C)[nH]c3=O)c3c(c2)N(C(C)C)CCO3)cc1	?	-5.4%	28.2µM*	i	-13.3%
Cc1cc(=O)n(CC(=O)Nc2ccc(F)cc2)c(N2CCc3ccccc3C2)n1	39.8µM*	-23.4%	39.8µM*	i	i
COCCn1ccc2c(C3=CCOCC3)nc(-c3ccc4cn[nH]c4c3)cc21	?	-1.5%[70.6 µM]	?	i	-29.5%[88.5 µM]
CCC1(N2CCN(C(=O)Nc3cc(C)ccc3OC)CC2)CCN(C(=O)C(C)C)C1 (stereo not given)	2.5%	-4.8%	-12.3%	i	?
SMILES	3T3 cytotox	NPR1 antag	HEK293 tox	Luciferase inh	GPT2 inh
C=CCc1ccccc1OCCN(C)Cc1ccc(S(C)(=O)=O)cc1	?	-12.7%	39.8µM*	i	0.4%
O=C(c1ccc(C(F)(F)F)cc1)N1CCn2c(nn(-c3ccc(C(F)(F)F)cc3)c2=O)C1	?	·	?	·	-1.3%
Cc1ccc(-c2[nH]ncc2CN)cc1C	i	1.3%	3.2%	i	-12.7%
CN1c2cc(C(=O)N3CCN(c4cccc(Cl)c4)CC3)ccc2C(=O)N2CCCCC21 (stereo not given)	?	-2.2%	44.7µM*	i	i
COc1ccc(-c2cnc([C@@H]3COCCN3C3CCCCC3)[nH]2)cc1	?	5.5%[70.6 µM]	31.6µM*	i	-9.6%[88.5 µM]
O=c1n(CCCN2CCN([S+](=O)([O-])c3cccs3)CC2)nc2n1CCCC2	-10.4%	·	-6.8%	·	·
CN(C)Cc1ccc(-c2cc(-c3ccncc3)c3cncn3c2)cc1	?	-2.2%[70.6 µM]	89.1µM*	?	-1.1%[88.5 µM]
Cc1ccc(-c2cnc([C@@H]3COCCN3C(C)C)[nH]2)cc1	?	3.2%[70.6 µM]	112µM*	i	3.9%[88.5 µM]
Cc1cc(NC(=O)Nc2ccc(F)c(F)c2)n(-c2ccccc2)n1	·	·	·	·	i
Cc1ccccc1-c1cccc(CN2CCOC(CCN)C2)c1 (stereo not given)	20µM*	-7.0%	?	i	?
Cc1ccccc1C(=O)N1CCC(N2C(=O)c3c(c(C)nn3-c3ccccc3)C2C)CC1 (stereo not given)	?	·	44.7µM*	·	·
O=C(NCc1ccc(F)cc1)C1COC2(CCCCC2)N1C(=O)c1cccc(F)c1 (stereo not given)	-22.4%	-14.9%	?	i	i
COc1ccc(OC)c(NC(=O)c2cc(-c3ccc[nH]3)n[nH]2)c1	44.7µM*	-8.5%	39.8µM*	?	-6.4%
CC1=C[C@@H](CNC(=O)C2CC2)[C@H](C(C)C)C[C@H]1Cc1nnc(-c2ccccc2F)o1	100µM*	-26.7%[70.6 µM]	63.1µM*	i	-8.9%[88.5 µM]
COCC1CN(C2CCC2)CC12CCN(Cc1cccc(OC)c1OC)CC2 (stereo not given)	?	-1.7%	44.7µM*	i	i
COC1CCN(c2cc(-c3ccsc3)nc3c(C)noc23)CC1	?	-2.1%[70.6 µM]	79.4µM*	i	i
CC1=C[C@@H](CNCc2ccccn2)[C@H](C(C)C)C[C@H]1Cc1nnc(-c2ccccc2F)o1	?	-20.8%[70.6 µM]	22.4µM*	i	-17.7%[88.5 µM]
CC(C)n1nc(OC(C)(C)C(=O)NCC2CCOCC2)c2cc(CN3CCOCC3)ccc21	?	4.2%	-9.8%	i	-6.3%
O=c1[nH]c(C2CCCN(Cc3cccnc3)C2)nn1-c1ccc(Cl)cc1 (stereo not given)	?	0.0%	?	i	-2.5%
